Laboratory results: the supplement of paper PMC13380429
Unmarked numbers belong to inactive results.

Test system: Vero E6 infected with SARS-CoV-2
Assay: inhibition of SARS-CoV-2 cytopathic effect; higher = more antiviral protection, active = above 15
Conditions: 48 h

Compound	inhibition of SARS-CoV-2 cytopathic effect (1 nM) [%]	inhibition of SARS-CoV-2 cytopathic effect (8.33 nM) [%]	inhibition of SARS-CoV-2 cytopathic effect (100 nM)	inhibition of SARS-CoV-2 cytopathic effect (833.33 nM)	inhibition of SARS-CoV-2 cytopathic effect (10000 nM) [%]
CC1(C)CNc2cc(NC(=O)c3cccnc3NCc3ccncc3)ccc21 [motesanib]	-2.26	-1.53	-1.67%	1.7%	1.82
CC(C)NCC(O)c1ccc([N+](=O)[O-])cc1 (stereo not given) [nifenalol]	-3.06	0.04	-1.08%	0.11%	-2.75
CCc1cc(/C(C)=N/OCc2ccc(C3CCCCC3)c(C(F)(F)F)c2)ccc1CN1CC(C(=O)O)C1 [siponimod]	-0.21	-1.67	-0.01%	-0.18%	1.37
Cc1nc2ccccc2n1Cc1ccc(Cl)cc1 [chlormidazole]	-3.42	-1.1	-6.27%	-3.55%	-4.49
O=C1CN=C(c2cccc(Br)c2)c2oc3ccccc3c2N1	-2.75	-1.3	-1.9%	0.38%	0.75
O=C1NC(=O)c2cc(Nc3ccccc3)c(Nc3ccccc3)cc21	-1.24	1.7	-0.24%	0.41%	1.85
COc1ccc2[nH]cc(CCNC(C)=O)c2c1 [melatonin]	2.18	0.84	2.24%	2.42%	-2.74
CCOC(=O)c1ccc(N)cc1 [benzocaine]	-3.23	-2.13	-1.89%	-4.68%	-1.78
Cn1ncnc1COc1nn2c(-c3cc(F)ccc3F)nnc2cc1C(C)(C)C	3.33	3.4	3.15%	1.53%	0.81
CN1CCC[C@@H]1Cc1c[nH]c2ccc(CCS(=O)(=O)c3ccccc3)cc12 [eletriptan]	-0.44	1.24	2.14%	-1.16%	-2.89
Cc1cnc(C(=O)NCCc2ccc(S(=O)(=O)NC(=O)NC3CCCCC3)cc2)cn1 [glipizide]	-3.14	-1.53	-0.68%	-1.78%	0.54
CCOC(=O)[C@H](CCc1ccccc1)N[C@@H](C)C(=O)N1[C@H](C(=O)O)C[C@H]2CCCC[C@@H]21 [trandolapril]	-1.1	-1.62	-0.26%	-0.12%	1.62
COc1ccc(COc2cc3oc(=O)c4cc(C(C)O)ccc4c3cc2OC)cc1 (stereo not given) [palomid-529]	0.28	-1.83	0.02%	-0.05%	1.22
CNNCc1ccc(C(=O)NC(C)C)cc1 [procarbazine]	-1.55	4.48	-0.09%	2.14%	0.27
C=CCc1ccc(O)c(-c2cc(CC=C)ccc2O)c1 [magnolol]	-1.26	1.55	1.32%	-2.87%	-1.19
COc1cc([C@@H]2c3cc4c(cc3[C@@H](O[C@@H]3O[C@@H]5CO[C@@H](c6cccs6)O[C@H]5[C@H](O)[C@H]3O)[C@H]3COC(=O)[C@H]23)OCO4)cc(OC)c1O [teniposide]	1.37	2.49	4.69%	1.54%	-7.08
Cc1cccc(/C=N/Nc2cc(N3CCOCC3)n3nc(-c4ccncc4)cc3n2)c1	1.37	4.2	27.3% (active)	19% (active)	13.2
COc1cc([C@@H]2c3cc4c(cc3[C@@H](O[C@@H]3O[C@@H]5CO[C@@H](C)O[C@H]5[C@H](O)[C@H]3O)[C@H]3COC(=O)[C@H]23)OCO4)cc(OC)c1O [etoposide]	6.79	-0.79	-0.58%	-2.82%	4.17
Nc1nc2ccc(OC(F)(F)F)cc2s1 [riluzole]	-0.39	-3.06	0.81%	3.82%	1.88
Nc1ccc(C(=O)O)c(O)c1 [aminosalicylate]	-3.85	-0.82	-0.9%	0.11%	0.97
